Assay outcomes: PubChem, National Center for Advancing Translational Sciences (NCATS)
HP1b chromo inh = blocks HP1-beta chromodomain binding to methylated histone tails. P83916. AlphaScreen HP1-beta / biotin-H3K9me3 peptide binding. Potency, µM (top dose mostly 114 µM), for inactives: top-dose activity change, negative = inhibition, most hits filed as inhibitors. 0.56% of 390,000 active. AID 540317; further: nearly all actives have a fitted effect of over 70% in size
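HP1-beta protein (50 nM final) preincubated 30 min at room temperature with biotinylated H3(1-18)K9me3 peptide (50 nM) in PBS pH 7.4, 0.01% Tween-20, then compound added for 30 min. AlphaScreen streptavidin donor/nickel chelate acceptor beads (10 ug/mL final), 30 min dark, luminescence read.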
Sfp inh = inhibitors of Bacillus subtilis Sfp phosphopantetheinyl transferase; 3.5% of 310,000 active; Biochemical Sfp PPTase activity, qHTS; Q9F4F7; Potency, µM, for inactives: largest response in the series, negative = inhibition, usual class: inhibitors; AID 1490;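 further: the enzyme is Sfp with the accession as filed and its product quenches rhodamine fluorescence; 0% = enzyme reaction without inhibitor and -100% = no enzyme wells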
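After 15 min at room temperature with compound, 15 nM Sfp received 5 uM rhodamine-CoA plus 12.5 uM BHQ-2-ybbR (50 mM Hepes pH 7.6, 10 mM MgCl2). Rate came from the fluorescence difference over 30 min, ex 525/em 598 nm.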
BAZ2B block = inhibitors of human BAZ2B bromodomain; AlphaScreen BAZ2B-H3K14Ac peptide displacement; Potency, µM (series often up to 114 µM), without a hit: top-dose activity change, negative = inhibition, most hits filed as inhibitors; 4.4% of 360,000 active; AID 504333; further: on the % scale 0 is the no-effect control and ±100 the full control effect; nearly all actives have a fitted effect of over 60% in size
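BAZ2B (50 nM) with biotin-H3(5-23)K14Ac peptide (50 nM) in PBS pH 7.4, 0.01% Tween-20, preformed 30 min, then compound 30 min at room temperature; top concentration 110uM. AlphaScreen streptavidin donor/nickel chelate acceptor beads (10 ug/mL final), 20 min dark, signal read.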
G9a inh = inhibitors of human histone lysine methyltransferase G9a. Q96KQ7. G9a H3K9 monomethylation, AlphaScreen, 2 h. Potency, µM (top dose mostly 102 µM), inactives show at the highest dose activity, negative = inhibition, hits mostly inhibitors. 8.8% of 350,000 active. AID 504332; further: on the % scale 0 is the no-effect control and ±100 the full control effect; nearly all actives have a fitted effect of over 75% in size
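Methyltransferase reactions run at room temperature for 2 h (20 nM enzyme, 500 nM biotin-H3K9 peptide, 20 uM SAM) after a 15 min compound preincubation; product detected by AlphaScreen beads and anti-H3K9me1 antibody.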
JMJD2A Tudor inh = JMJD2A Tudor domain (human) inhibition. AlphaScreen JMJD2A-Tudor / H3K4me3 peptide binding. Potency, µM (series often up to 114 µM), without a hit: at the highest dose activity change, negative = inhibition, most hits filed as inhibitors. AID 504339. O75164. 4.4% of 390,000 active; further: on the % scale 0 is the no-effect control and ±100 the full control effect; nearly all actives have a fitted effect of over 50% in size
Target sequence (O75164 whole entry, looked up, the tested form may be a part): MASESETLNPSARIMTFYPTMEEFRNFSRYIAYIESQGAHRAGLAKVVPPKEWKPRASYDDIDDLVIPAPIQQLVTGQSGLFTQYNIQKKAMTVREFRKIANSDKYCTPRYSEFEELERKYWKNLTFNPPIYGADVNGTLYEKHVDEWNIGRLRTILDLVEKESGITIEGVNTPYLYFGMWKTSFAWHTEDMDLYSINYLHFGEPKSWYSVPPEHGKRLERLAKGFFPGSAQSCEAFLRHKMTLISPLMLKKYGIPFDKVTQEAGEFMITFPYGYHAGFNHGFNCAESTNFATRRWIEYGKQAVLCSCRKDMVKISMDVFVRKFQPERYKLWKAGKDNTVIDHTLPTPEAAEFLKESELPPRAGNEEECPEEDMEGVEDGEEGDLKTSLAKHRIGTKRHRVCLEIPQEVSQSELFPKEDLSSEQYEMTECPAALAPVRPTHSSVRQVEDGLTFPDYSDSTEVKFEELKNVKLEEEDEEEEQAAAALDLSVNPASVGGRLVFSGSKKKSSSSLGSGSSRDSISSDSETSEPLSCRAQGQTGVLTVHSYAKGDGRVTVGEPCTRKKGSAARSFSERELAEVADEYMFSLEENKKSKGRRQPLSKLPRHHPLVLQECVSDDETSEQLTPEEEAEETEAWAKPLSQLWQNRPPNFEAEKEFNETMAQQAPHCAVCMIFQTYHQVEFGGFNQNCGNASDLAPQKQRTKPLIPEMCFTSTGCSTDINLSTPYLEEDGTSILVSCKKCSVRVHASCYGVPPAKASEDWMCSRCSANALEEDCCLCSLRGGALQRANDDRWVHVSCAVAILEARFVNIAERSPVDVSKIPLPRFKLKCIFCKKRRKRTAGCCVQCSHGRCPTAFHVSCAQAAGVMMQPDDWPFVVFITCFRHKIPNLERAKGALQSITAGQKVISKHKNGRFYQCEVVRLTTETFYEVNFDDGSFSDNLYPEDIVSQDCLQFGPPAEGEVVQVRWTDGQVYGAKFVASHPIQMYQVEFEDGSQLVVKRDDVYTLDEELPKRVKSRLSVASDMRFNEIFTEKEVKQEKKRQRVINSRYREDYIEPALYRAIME
Starred values were filed as active, the others as inactive; u = inconclusive; x = no result shown; [ ] = another dose, or the depositor's remark. Most compounds without a hit are left out; they make up all but 12% or so of the library. The call rests on the fitted dose curve; in most records, active means well fitted curve in the direction sought with a large enough effect; inconclusive means small, poorly fitted or top-dose-only effect, or another doubt; inactive means no such curve, though single readings can be large; an effect the other way counts as inactive or inconclusive. Potency means the concentration at half of the fitted maximal effect.

SMILES | HP1b chromo inh | Sfp inh | BAZ2B block | G9a inh | JMJD2A Tudor inh
Cc1ccc(N=Nc2c(C)[nH]n(-c3ccccc3)c2=O)cc1Br | -2.0% | -0.9% | 12.6µM* | 3.55µM* | u
Cc1cn(CC(=O)NCCNc2ccc([N+](=O)[O-])cn2)c(=O)[nH]c1=O | 11.5% | x | x | x | -2.7%
COc1cc(OC)c(N(C)C(=O)c2sc3nc4n(c(=O)c3c2C)CCCCC4)cc1Cl | 19.9% | x | 50.1µM* | 14.1µM* | u
Cc1nn(-c2cc(N3CCCCC3)ccc2N)c(=O)c2ccccc12 | -0.2% | 7.0% | -3.0% | 3.16µM* | -16.5%
O=C(c1ccccc1)[C@@H]1[C@@H](C(=O)c2ccc(F)cc2)[C@@]2(C(=O)Nc3ccccc32)[C@H]2c3ccccc3C=CN12 | 23.3% | -17.4% | -35.7% | 12.6µM* | -30.5%
CN(Cc1cccnc1)C(=O)CC1C(=O)NCCN1Cc1ccc(-c2ccccc2)cc1 (stereo not drawn) | 23.1% | -9.0% | x | 50.1µM* | -24.5%
COc1ccc(C(=O)Nc2ccc3[nH]ncc3c2)cc1OC | 24.1% | 12.7% | 9.4% | x | -8.3%
COc1ccc(C2/C=C\CC(NC(=O)OCC3c4ccccc4-c4ccccc43)CC(=O)N2Cc2cccc(F)c2)cc1 (stereo not drawn) | x | 8.4% | x | u | x
CCc1nc(SCC(=O)Nc2cc(OC)ccc2OC)c2c(C)c(C)sc2n1 | 7.8% | 5.4% | -29.5% | -4.8% | u
CC1CN(C(=S)SCC(=O)c2ccc([N+](=O)[O-])cc2)CC(C)O1 (stereo not drawn) | -11.4% | 12.2% | u | 14.1µM* | -26.4%
Cc1cc(C)nc(-n2nc(C)cc2NC(=O)c2cc(=O)c3ccccc3o2)n1 | x | 19.6% | -4.2% | 12.8%[12.7 µM] | x
O=C(/C=C/c1cccc([N+](=O)[O-])c1)N1CCN(c2ccccc2F)CC1 | 29.0% | -20.4% | -35.2% | -10.2%[59 µM] | -17.0%[57.1 µM]
Cc1ccc(S(=O)(=O)NCCc2nnc3ccc(SCC(=O)Nc4c(C)cc(C)cc4C)nn23)cc1 | 14.8% | x | -14.1% | -9.5%[59 µM] | -19.4%
CC(C)(C)c1cc(=O)[nH]c(SCc2ccccc2Cl)n1 | 44.2% | 22.7% | -14.0% | 8.8% | 5.4%
C#CCOCCOCCOCCNc1nc(N2CCN(C(=O)Cn3cc(CCO)nn3)CC2)nc(N2CCN(C(=O)[C@H]([C@@H](C)CC)n3cc(CCCN=C(N)N)nn3)CC2)n1 | 32.5% | x | x | x | -14.0%
CC(C)(C)C(=O)N1CCN(c2ccc(Cl)cc2[N+](=O)[O-])CC1 | -21.0% | -1.6% | u | 2.1%[59 µM] | -30.0%
N#C/C(C(=O)N1CCOCC1)=c1/s/c(=C\c2ccccn2)c(=O)n1-c1ccccc1 | 23.1% | -1.5% | 2.1% | 14.4%[59 µM] | -17.6%
O=C(COc1ccccc1F)Nc1ccc2nc(SCc3ccccc3)sc2c1 | 57.6% | x | -10.1% | 6.1%[59 µM] | 15.9%
O=C(c1ccc2ccccc2n1)N1CCN(c2ccccn2)CC1 | -5.8% | -3.6% | -12.2% | 18.4% | -31.8%
Cc1ccc(N=CC=C2OC(C)(C)C(C)(C)O2)c(C)c1 | 18.5% | -3.6% | u | u | -9.4%
C/C(=N\N1CCN(c2ccccc2)CC1)c1ccco1 | 1.3% | -9.6% | u | 56.2µM* | -14.7%
CCCCS(=O)(=O)/C=C\C=C/S(=O)(=O)CCCC | -6.9% | 11.2µM* | -0.9% | u | u
COC(=O)c1ccc2[nH]c3cccc(/C(=C/c4ccccc4)c4ccccc4)c3c2c1 | 26.0% | 30.4% | -8.5% | x | -6.2%
CCN(CC)c1ccc(NC(=O)C2=CCN(S(=O)(=O)c3ccc(F)cc3)CC2)c(C)c1 | -6.6% | -4.7% | u | 11.2µM* | u
O=[N+]([O-])c1ccc(C2Nc3cccc4cccc(c34)N2)cc1 | u | 22.4µM* | 44.7µM* | 28.2µM* | u
SMILES | HP1b chromo inh | Sfp inh | BAZ2B block | G9a inh | JMJD2A Tudor inh
COc1cc2cc(C(c3nnnn3C3CCCC3)N3CCc4ccccc43)c(=O)[nH]c2cc1OC (stereo not drawn) | 26.5% | -10.1% | -10.6% | 44.7µM* | -10.7%
Brc1cccc(OCCN2CCc3ccccc3C2)c1 | 81.6% | -1.8% | -3.3% | x | 14.4%
COc1ccc(-n2nnc3c(SC(C(C)=O)C(=O)N(C)C)ncnc32)cc1 (stereo not drawn) | u | 17.8µM* | -25.6% | x | -31.9%
COc1ccc(C)cc1NCc1ccc([N+](=O)[O-])cc1 | u | 4.7% | 39.8µM* | -0.8%[0.501 µM] | 50.1µM*
Cc1cccc(CNC(=O)c2ccc3c(c2)c(C)c(C)n3Cc2ccccc2)c1 | 13.3% | x | u | -31.7%[59 µM] | -24.0%
COCCNCc1ccccc1 | -8.5% | 13.5% | -2.3% | 20.4%[59 µM] | u
Cc1nc(NC(=O)c2ccc([N+](=O)[O-])cc2Cl)sc1C(=O)N(C)C | -22.3% | 39.8µM* | -28.1% | u | u
CC(O)CNC1c2ccccc2CC1O (stereo not drawn) | 10.4%[57 µM] | x | x | x | 4.1%
CCCOc1ccc(-c2nc(SCC(=O)c3ccc(Cl)cc3)n[nH]2)cc1 | 41.6% | x | -21.2% | 14.1µM* | u
O=C1c2cccc3c([N+](=O)[O-])ccc(c23)C(=O)N1O | 14.2% | -20.7% | 50.1µM* | u | u
CC(=O)Nc1nc(-c2ccc3c(c2)CC(C)N3C(=O)C2CC2)c(C)s1 (stereo not drawn) | u | 50.1µM* | u | 25.1µM* | -31.5%
CCOC(=O)c1cc2occc2n1CC(=O)Nc1ccc(OC)cc1OC | -6.9% | -11.4% | u | 39.8µM* | u
Cc1cc2nn(-c3ccc(Cl)cc3)nc2cc1N | 23.5% | -18.6% | u | 12.6µM* | 20.4%
N#CCN1CCC(c2cc(-c3ccco3)n[nH]2)CC1 | u | 11.2µM* | -15.8% | -41.9% | -21.1%[11.4 µM]
CCN(CC)c1nc(-c2ccccc2)nc2c1sc(=S)n2CC | 21.1% | 6.3% | -29.9% | -3.8%[59 µM] | 0.7%
CCCCC/C=C\C/C=C\C/C=C\C/C=C\CCCC(=O)C(F)(F)F | x | 28.2µM* | x | 18.0%[59 µM] | x
NC(=NCCc1c[nH]c2ccccc12)NC(=O)c1ccc(Cl)cc1 | -11.0% | -28.2% | 79.4µM* | u | u
CC(C)Oc1ccc(C(=O)NC2=NCCS2)cc1 | u | 35.5µM* | -27.7% | 3.55µM* | -26.1%
Brc1cccc(OCCN2CCCCC2)c1 | u | u | u | 7.08µM* | 20µM*
COc1ccc(NC(=S)NCc2ccc(Cl)cc2)c(OC)c1 | 9.6% | 8.5% | 7.6% | x | -29.6%
Cc1cc[n+](-c2[nH]c(=O)sc2/C=N/N=C(\[O-])c2ccncc2)cc1 | 38.7% | -9.6% | 56.2µM* | -12.5% | -10.7%
O=C(NNc1c2ccccc2nc2ccccc12)c1ccc(O)cc1 | u | -23.1% | 28.2µM* | u | -32.3%
COc1ccc(CCN2C(=O)C3C4CC(C5C(C(=O)N/N=C\c6ccc(Cl)cc6)=NOC45)C3C2=O)cc1OC (stereo not drawn) | 30.1% | 14.4% | 3.5% | -14.3% | -10.6%
CCCCCCNC(=O)N[C@@H](C(=O)NCCC[C@H]1CN2C(=NC[C@@H]2Cc2ccccc2)N1CCc1cccc(OC)c1)C(C)C | u | 3.55µM* | 25.1µM* | u | 5.01µM*
CC(C)(C)NC(=O)Cn1nnc(-c2ccc(S(C)(=O)=O)cc2)n1 | 10.0% | 26.2% | -3.3% | 5.4% | 0.0%
